Among the data in PubChem BioAssay AID588579 (National Center for Advancing Translational Sciences (NCATS), 2011) are Potency and activity, negative = inhibition values, retold here.

Where “and” joins values, the source holds several entries; their conditions need not be identical. Identical values can stand only once. About 2,200 (0.55%) of roughly 400,000 compounds were called active. Not shown: some 1% with an inconclusive outcome. The entries come from a sample that favours actives as a whole. A call without a number means that no potency is given here. A number with no mark means an inactive call. Calls follow the shape of the dose curve; as a rule, active = well fitted inhibition curve with a large enough effect; inconclusive = small, poorly fitted or top-dose-only effect, or another doubt; inactive = no such curve, though single readings can be large or run the other way.
Potency is read from the fitted curve at half-maximal effect.

Chain of DNA polymerase kappa (Homo sapiens) (Q9UBT6 whole entry, looked up): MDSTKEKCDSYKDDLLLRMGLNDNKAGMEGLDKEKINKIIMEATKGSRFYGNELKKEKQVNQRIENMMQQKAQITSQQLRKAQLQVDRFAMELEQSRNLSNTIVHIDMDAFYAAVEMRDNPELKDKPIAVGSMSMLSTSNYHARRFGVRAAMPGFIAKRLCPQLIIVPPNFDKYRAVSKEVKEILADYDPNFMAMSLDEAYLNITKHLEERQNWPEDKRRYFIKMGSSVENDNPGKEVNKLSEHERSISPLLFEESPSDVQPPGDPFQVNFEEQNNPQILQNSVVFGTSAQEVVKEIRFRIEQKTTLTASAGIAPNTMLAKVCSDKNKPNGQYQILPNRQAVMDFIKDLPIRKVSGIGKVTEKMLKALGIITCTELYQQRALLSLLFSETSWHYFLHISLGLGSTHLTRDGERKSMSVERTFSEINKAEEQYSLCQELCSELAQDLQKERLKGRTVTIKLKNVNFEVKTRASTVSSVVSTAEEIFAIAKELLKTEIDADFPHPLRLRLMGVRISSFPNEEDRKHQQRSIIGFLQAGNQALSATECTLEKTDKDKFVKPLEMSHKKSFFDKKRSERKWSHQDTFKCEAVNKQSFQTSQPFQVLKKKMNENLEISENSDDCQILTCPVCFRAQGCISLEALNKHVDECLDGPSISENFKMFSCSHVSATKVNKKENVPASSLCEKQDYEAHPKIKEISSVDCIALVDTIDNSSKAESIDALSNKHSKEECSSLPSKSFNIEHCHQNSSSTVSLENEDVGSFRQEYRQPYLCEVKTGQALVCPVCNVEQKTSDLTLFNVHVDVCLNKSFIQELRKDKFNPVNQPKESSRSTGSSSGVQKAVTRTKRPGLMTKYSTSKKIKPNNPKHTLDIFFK

For the assay, the target named is DNA polymerase kappa (Homo sapiens) (UniProt Q9UBT6). Description: qHTS for Inhibitors of Polymerase Kappa. The following applies: purified Pol kappa, fluorescent DNA synthesis assay, 10 min; series mostly up to 107 µM. The gist of the method:
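Readout: fluorescence, taken kinetically at 0 and 10 min. Conditions: 10 nM Pol kappa, 15 min RT compound preincubation, 50 nM substrate final. Controls: enzyme-free buffer wells.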
For orientation: Quantitative high-throughput screening tests each substance at several concentrations.
With `CCCN1C(=O)C(NS(=O)(=O)c2ccc(N)cc2)(C(F)(F)F)C(C(=O)OC)=C1C` (configuration not stated), the Potency entry is “inactive”. The same measure, in the same setting: as for `Cc1nc(SCC(=O)N2CCN(c3ccccc3)CC2)[nH]c(=O)c1C`, the entry is “inactive”. The same measure, in the same setting: for `COc1cccc(-c2nc(Nc3ccncc3)c3ccccc3n2)c1` the value was “inactive”. Same read-out and setting: as for `COc1ccc(C(=O)N2CCC3(CC2)CCN(c2ccccn2)CC3)cc1`, the entry is “inactive”; as for `COc1ccc(OCc2n[nH]c(=S)n2N)cc1`, “inactive”; as for `CN(CCOc1ccccc1)C(=O)c1cc(-c2ccco2)nc2ccccc12`, 79.4 µM (active).

On to `Nc1ncn(C2OC(CO)C(O)C2O)c(=O)n1` (configuration not stated), for which the activity, negative = inhibition is 0% [at 60.1 µM].

With `Cc1ccc(C(=O)O)cc1-c1ccc(/C=C2\SC(=O)N(CC(=O)Nc3ccc4c(c3)OCO4)C2=O)o1`, the Potency is 28.2 µM (active). As to `O=C(c1csnn1)N1CCC[C@@]2(CCN(c3cccc(-c4ccccc4)c3)C2)C1`, the Potency entry was “inactive”.

For `O=c1c(-c2ccc3c(c2)OCCO3)c(C(F)(F)F)oc2cc(O)cc(O)c12`, the Potency entry is “inactive”.

With `O=C1NN(c2ccccc2)C(=O)/C1=C/c1ccc(-c2cccc(C(=O)O)c2)o1`, the Potency is 44.7 µM (active). On the same count and under the same terms, as for `CN1CCCC1CCO[C@@](C)(c1ccccc1)c1ccc(Cl)cc1` (some centres not stated), the entry is “inactive”; as for `COc1cc(OC)c(OC)cc1/C=C1\C=Cc2ccccc21`, “inactive”. Same read-out and setting: as for `COc1ccccc1CNc1ncnc2ccc(-c3ccc4c(c3)OCO4)cc12`, the entry is “inactive”.

With `O=C(c1cc(C(F)(F)F)cc(C(F)(F)F)c1)N1CCC2(CCCN(c3ccccn3)C2)CC1`, the Potency result is “inactive”. The same measure, in the same setting: as for `COc1ccc(OC)c2sc(N3CCN(C(=O)C4COc5ccccc5O4)CC3)nc12` (configuration not stated), the entry is “inactive”. On the same count and under the same terms, as for `C=C1C([C@@]2(C)C(OC(C)=O)CC(=O)O[C@@](C)(COC(C)=O)C2CC(=O)OC)C(OC=O)C(OC(=O)C(O)C(C)CC)[C@]2(C)C(c3ccoc3)CC(=O)C12O` (some centres not stated), the entry is “inactive”; as for `Clc1ccccc1CSc1nnc(-c2ccco2)c(-c2ccco2)n1`, 35.5 µM (active). On to `CN=C1S/C(=C\c2c(OC)cc(OC)cc2OC)C(=O)N1C`, for which the Potency result was “inactive”. Same read-out and setting: as for `COc1cc2nc(N3CCCN(C)CC3)nc(NC(C)C)c2cc1OC`, the entry is “inactive”. As to `O=C(c1ccc(NS(=O)(=O)c2ccc3[nH]c(=O)[nH]c3c2)cc1)N1CCCCC1`, the Potency entry is “inactive”. Still for that read-out and setting: as for `C[C@H]1CCC[C@@]2(C)CCCC[C@]12O`, the entry is “inactive”.

On to `O=C(O)c1ccc(NN=CC2=C(N3CCOCC3)/C(=C/c3ccccc3)CC2)cc1`, for which the Potency is 28.2 µM (active). Still for that read-out and setting: for `CCOC(=O)c1cc2cc(-c3c(C(=O)OCC)oc4cc(O)cc(O)c4c3=O)ccc2o1` the value was “inactive”; for `CCOC(OCC)OCC`, “inactive”. The same measure, in the same setting: for `C(=Nc1ccc(/C=C/c2ccnc3ccccc23)cc1)Nc1ccc(/C=C/c2ccnc3ccccc23)cc1` the value was “inactive”; for `CN(C)c1ccc(/C=C/C=C/c2ccnc3ccccc23)cc1`, “inactive”; for `Cc1ccc(/C=C/C(=O)Nc2ccc([N+](=O)[O-])c(NC(=O)/C=C/c3ccc(C)o3)c2)o1`, 28.2 µM (active). The same measure, in the same setting: as for `CCNc1ncc2nc(CCc3ccccc3)c(=O)n(-c3ccc(OC)cc3)c2n1`, the entry is “inactive”. Regarding `CC(C)c1ccc2c(c1)c(SC(C)(C)C)c(CC(C)(C)C(=O)O)n2Cc1ccc(Cl)cc1`, the Potency was 29.9 µM (active) and 79.4 µM (active). As to `O=C1CSC(=S)N1/N=C/c1ccc(O)c([N+](=O)[O-])c1`, the Potency is 28.2 µM (active). `COc1ccc(NC(=O)COCc2cc(-c3ccco3)on2)cc1`: the Potency result is “inactive”.

As for `C[C@@H]1O[C@@H](OC[C@H]2O[C@@H](Oc3c(-c4cccc(O)c4O)oc4cc(O)cc(O)c4c3=O)[C@H](O)[C@@H](O)[C@@H]2O)[C@H](O)[C@H](O)[C@H]1O`, the Potency was 7.08 µM (active). Take `C=C(C)C1CC=C(C)C(O)C1` (configuration not stated): the Potency result is “inactive”. The same measure, in the same setting: for `COc1cc2nc(Cl)nc(NC3CC3)c2cc1OC` the value was “inactive”; for `OCCNc1ncnc2oc(-c3ccco3)c(-c3ccco3)c12`, 11.2 µM (active). The same measure, in the same setting: as for `CC(=O)c1ccc(NC(=O)CSc2nnc(NC(=O)Nc3ccccc3)s2)cc1`, the entry is “inactive”; as for `CN(C(=O)CSc1nnc(NC(=O)Nc2ccccc2)s1)c1ccccc1`, “inactive”. For `NC(=O)C[n+]1cccc(C(N)=O)c1`, the Potency entry was “inactive”. For the compound `Cc1ccc(-c2nnc(SCC(=O)NCc3ccccc3)nc2-c2ccc(C)cc2)cc1`, the Potency entry was “inactive”.

As for `C/C=C/NNC(=O)Cc1ccc(OC)cc1`, the Potency entry was “inactive”. Still for that read-out and setting: as for `Cc1ccc(Nc2nnc(-c3ccc(C)c(S(=O)(=O)N4CCCCC4)c3)c3ccccc23)cc1`, the entry is “inactive”; as for `Cc1ccc(CNC(=O)CSC2=Nc3ccccc3C3=NC(C)C(=O)N23)cc1` (configuration not stated), “inactive”. With `NC[C@@H]1O[C@H](O[C@@H]2[C@H](O[C@@H]3O[C@H](CO)[C@@H](COC[C@H]4O[C@@H](CN)[C@@H](O)[C@@H](O)[C@@H]4N)[C@@H]3O)[C@@H](O)[C@@H](N)C[C@H]2N)[C@@H](N)[C@H](O)[C@@H]1O`, the activity, negative = inhibition is -0.462% [at 12 µM]. Consider `NCCC(=O)c1ccccc1N`, for which the activity, negative = inhibition is 1.11% [at 19.4 µM].

Turning to `COCCn1c(=O)c(CCc2ccccc2)nc2cncnc21`, the Potency entry is “inactive”.

`O=C(c1cc(C(F)(F)F)cc(C(F)(F)F)c1)N1CCC2(CCCN(Cc3ccncc3)C2)CC1`: the Potency result is “inactive”. Take `O=C(Nc1cccc(F)c1)N1CCC2(CC1)CCN(S(=O)(=O)c1ccccc1)CC2`: the Potency entry was “inactive”. `CS(=O)(=O)N1CCC2(CCN(c3ccncc3)CC2)CC1`: the activity, negative = inhibition was -15.5% [at 60.1 µM].

For the compound `Cc1cc(C(=O)OCC(=O)NCc2ccco2)c(C)n1-c1ccccc1`, the Potency is 79.4 µM (active). Still for that read-out and setting: for `CCN(C(=O)COC(=O)CCC(=O)c1cccs1)C1CCCCC1` the value was “inactive”. The same measure, in the same setting: for `CCc1ccccc1NS(=O)(=O)c1ccc2nc(-c3ccccc3)[nH]c2c1` the value was “inactive”; for `CC(=O)c1sc2nc(SCC(=O)N3CCCCC3)[nH]c(=O)c2c1C`, 79.4 µM (active); for `CC1(C)OC2CC(=O)OC[C@@]23C1CC(=O)[C@]1(C)C3CC[C@@]2(C)C(c3ccoc3)OC(=O)C3O[C@@]321` (some centres not stated), “inactive”. Still for that read-out and setting: as for `COC1[C@H](OC(N)=O)C(O)[C@H](Oc2ccc3c(O)c(NC(=O)c4ccc(O)c(CC=C(C)C)c4)c(=O)oc3c2C)OC1(C)C` (some centres not stated), the entry is “inactive”; as for `COc1ccc2[nH]cc(CCNc3nc(-c4cccc(NS(C)(=O)=O)c4)nc4ccccc34)c2c1`, “inactive”; as for `CC(C)=CCC/C(C)=C/CC/C(C)=C/CC/C(C)=C/CO`, “inactive”.

As for `Cc1noc(C)c1S(=O)(=O)Nc1ccc(C(=O)O)cc1`, the Potency entry was “inactive”. Take `CCN(CC)/[N+]([O-])=N/OCOC(=O)Cc1c(C)n(C(=O)c2ccc(Cl)cc2)c2ccc(OC)cc12`: the Potency entry is “inactive”. For `COc1ccc(/C=C/C(=O)c2cc(Br)ccc(=O)c2O)cc1`, the Potency was 25.1 µM (active). Take `Cc1ccc(N=C2NC(=O)/C(=C/C=C/c3ccco3)S2)cc1C`: the Potency was 28.2 µM (active). Take `C=C1C=C(C(F)F)n2ncc(C(=O)NCCc3ccccc3OC)c2N1`: the Potency entry is “inactive”. For the compound `Nc1nc2nc(Cl)[nH]c2c(=O)[nH]1`, the Potency entry is “inactive”. Still for that read-out and setting: as for `OC(CBr)C[n+]1cccc2cc(Br)ccc21` (configuration not stated), the entry is “inactive”. Turning to `CCC(=O)Nc1cccc(C2=NOC3(C2)C[C@@H](C(N)=O)N(C(=O)c2cc([N+](=O)[O-])cc([N+](=O)[O-])c2C)C3)c1` (some centres not stated), the Potency entry is “inactive”.

With `Cc1ccccc1NC(=O)CN1C(=O)C(C)(C)c2ccccc21`, the Potency result was “inactive”. On the same count and under the same terms, as for `Cc1cccc(NC(=O)COC(=O)c2ccccc2OCc2cccc(Br)c2)c1`, the entry is “inactive”; as for `CC(C)C1=CC2=CC[C@@H]3[C@](C)(CO)CCC[C@]3(C)C2CC1` (some centres not stated), “inactive”. Still for that read-out and setting: for `O=C(CSC(=S)N1CCOCC1)c1cc(Br)cc(Br)c1O` the value was 79.4 µM (active). For the compound `COc1ccc2c3c1OC1CC(O)C=C[C@@]31CCN(C)C2` (some centres not stated), the Potency result was “inactive”.

In the case of `CCC(C)N(c1ccc(/C=C/c2ccnc3ccccc23)cc1)C(C)CC` (configuration not stated), the Potency entry was “inactive”. Same read-out and setting: for `Cc1cc2oc(=O)cc(-c3ccccc3)c2c(C)c1/C=C/c1ccc(F)cc1` the value was “inactive”. Still for that read-out and setting: for `COc1ccccc1-c1cc(NCc2cccs2)ncn1` the value was “inactive”; for `CCOC(=O)C1CCN(C(c2ccc(F)cc2)c2sc3nc(-c4ccco4)nn3c2O)CC1` (configuration not stated), “inactive”. As for `S=c1[nH]c(=S)c2n[nH]nc2[nH]1`, the Potency result was “inactive”. `COc1ccc(CNc2ncnc3ccc(-c4cccnc4)cc23)c(OC)c1`: the Potency entry is “inactive”. For the compound `Cc1ccc(/C([O-])=C(/C(=S)NCc2ccco2)[n+]2ccccc2)cc1[N+](=O)[O-]`, the Potency was 25.1 µM (active). On the same count and under the same terms, for `O=C(Nc1ccc2nc(SCCOc3ccccc3)sc2c1)c1ccco1` the value was “inactive”. For the compound `CCOc1ccc(C(=O)N2CCN(CCc3ccccn3)CC2)cc1`, the Potency entry was “inactive”. On the same count and under the same terms, as for `COc1cccc(N2CC(NC(=O)/C=C\c3ccccc3)CC2=O)c1` (configuration not stated), the entry is “inactive”; as for `COc1cccc2c1C(=O)c1c(O)c3c(c(O)c1C2=O)CC(O)(C(C)=NNC(=O)c1ccc(Cl)c(Cl)c1)CC3OC1CC(N)C(O)C(C)O1` (configuration not stated), 17.8 µM (active). Still for that read-out and setting: for `Brc1cccc[n+]1Cc1cccc(C[n+]2ccccc2Br)c1` the value was “inactive”; for `CC(C)(C)C1CCC(NC(=O)c2cnn3c2NC(=C2CC2)C=C3C(F)F)CC1` (configuration not stated), “inactive”.

As for `CN(Cc1ccccc1)c1ccc(/C=C/c2ccnc3ccccc23)cc1`, the Potency entry was “inactive”. Same read-out and setting: as for `Cc1c(CC(=O)N2CCN(C(=O)C3COc4ccccc4O3)CC2)c(=O)oc2c(O)c(O)ccc12` (configuration not stated), the figure is 7.08 µM (active). Still for that read-out and setting: for `CC(C)NC(=O)/C(C#N)=C\c1ccc(N(C)C)c(Br)c1` the value was “inactive”; for `Cc1ccc(S(=O)(=O)N2CCCC2C(=O)OCc2nc3sc(C)c(C)c3c(=O)[nH]2)cc1` (configuration not stated), “inactive”; for `COc1ccc(-c2oc3ncnc(NCCCO)c3c2-c2ccc(OC)cc2)cc1`, “inactive”.

As for `Cc1cc[n+](C2CCCCC2)cc1`, the Potency entry was “inactive”. In the case of `O=S(=O)(c1cc(Cl)ccc1Cl)N1CCN(Cc2ccco2)CC1`, the Potency result is “inactive”. Regarding `COc1ccc(CCC(=O)c2c(O)cc(OC3OC(CO)C(O)C(O)C3O[C@@H]3OC(C)C(O)C(O)C3O)cc2O)cc1O` (some centres not stated), the activity, negative = inhibition was -13.4% [at 60.1 µM]. Regarding `COc1ccc(-n2c(SCC(=O)NCc3ccco3)nnc2-c2c[nH]c3ccccc23)cc1`, the Potency result is “inactive”. `CN(C)c1ccc(C=Nc2ccc(/C=C/c3ccnc4ccccc34)cc2)cc1`: the Potency result is “inactive”. For the compound `O=C(C[n+]1ccncc1)c1ccc2c(c1)CCCC2`, the Potency entry was “inactive”. Still for that read-out and setting: as for `Nc1nc2c(nc(Cl)n2C2OC(CO)C(O)C2O)c(=O)[nH]1` (configuration not stated), the entry is “inactive”. The same measure, in the same setting: as for `NC(=O)C(=O)N/N=C/c1ccc([N+](=O)[O-])o1`, the entry is “inactive”; as for `CC(=O)Nc1ccc(S(=O)(=O)NC2(C(F)(F)F)C(=O)NC(C)=C2C#N)cc1` (configuration not stated), 79.4 µM (active). Turning to `CC(=O)/C(C)=N\O`, the activity, negative = inhibition is -8.23% [at 19.4 µM].

In the case of `Cc1ccc(Cc2cnc(N)s2)o1`, the Potency is 15.8 µM (active). Still for that read-out and setting: as for `Cc1ccccc1NC(=O)CN1C(=O)N/C(=C\c2cccn2-c2cccc(C(=O)O)c2)C1=O`, the figure is 14.1 µM (active). Turning to `Cc1ccc(/C=C(\C#N)C(=O)Nc2cc(C)ccc2C)cc1`, the Potency result is “inactive”. As to `CSc1n[nH]c(-c2ccco2)n1`, the Potency entry was “inactive”.
